In the library only some 7.4% were active in any assay of this set; here they are far more common.
NPC1 prom act – qHTS Assay for NPC1 Promoter Activators | Huh7 NPC1 promoter luciferase reporter, 24 h | Potency, µM (doses to about 9.22 µM), without a hit: at the top dose activation, most hits filed as activators | 320,000 tested, 2.4% active | AID 485313, 2010; note: % of control where 0% means no effect; nearly all actives have a fitted effect of over 60% in size
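Compounds in DMSO were transferred onto Huh7 NPC1-luciferase reporter cells pre-incubated 2 h; after 24 h at 37 °C, Amplite reagent was dispensed and luminescence recorded 10 min later.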
Rab9 promoter act – qHTS Assay for Rab9 Promoter Activators; 320,000 tested, 2.8% active; Huh7 Rab9 promoter-luciferase reporter, luminescence, 24 h; Potency, µM (top dose mostly 9.22 µM), without a hit: top-dose activation, negative = inhibition, usual class: activators; note: % of control where 0% means no effect; nearly all actives have a fitted effect of over 60% in size
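Measured in stably transfected Huh7 cells bearing a Rab9 promoter–luciferase construct: 24 h compound treatment at 37 °C, followed by luminescence detection.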
ELG1 genotoxic – qHTS screen for small molecules that induce genotoxicity in human embryonic kidney (HEK293T) cells expressing luciferase-tagged ELG1. 330,000 tested, 1.3% active. Potency, µM (top dose mostly 46 µM), without a hit: at the highest dose activity change, positive = activation, most hits filed as activators. AID 504466, 2011. HEK293T ELG1-luciferase reporter, luminescence, 16 h; note: % of control where 0% means no effect; nearly all actives have a fitted effect of over 60% in size
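Cells (2,000/well) expressing the ELG1-luciferase fusion are dosed by pin tool and kept 16 hr at 37 °C, 5% CO2. Signal comes from ONE-Glo luciferase reagent after 30 min at room temperature.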
FLuc counter – qHTS profiling assay for firefly luciferase inhibitor/activator using purifed enzyme and Km concentrations of substrates (counterscreen for miR-21 project); Luciferin 4-monooxygenase (Photinus pyralis), P08659; purified FLuc, Km substrates, luminescence inhibition; Potency, µM (series often up to 57.5 µM), for the others: top-dose activity change, negative = inhibition, usual class: inhibitors; 360,000 tested, 6.9% active;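 note: plate controls were vehicle for no effect and reference inhibitor for full effect; nearly all actives have a fitted effect of over 55% in size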
Target sequence (P08659 whole entry, looked up): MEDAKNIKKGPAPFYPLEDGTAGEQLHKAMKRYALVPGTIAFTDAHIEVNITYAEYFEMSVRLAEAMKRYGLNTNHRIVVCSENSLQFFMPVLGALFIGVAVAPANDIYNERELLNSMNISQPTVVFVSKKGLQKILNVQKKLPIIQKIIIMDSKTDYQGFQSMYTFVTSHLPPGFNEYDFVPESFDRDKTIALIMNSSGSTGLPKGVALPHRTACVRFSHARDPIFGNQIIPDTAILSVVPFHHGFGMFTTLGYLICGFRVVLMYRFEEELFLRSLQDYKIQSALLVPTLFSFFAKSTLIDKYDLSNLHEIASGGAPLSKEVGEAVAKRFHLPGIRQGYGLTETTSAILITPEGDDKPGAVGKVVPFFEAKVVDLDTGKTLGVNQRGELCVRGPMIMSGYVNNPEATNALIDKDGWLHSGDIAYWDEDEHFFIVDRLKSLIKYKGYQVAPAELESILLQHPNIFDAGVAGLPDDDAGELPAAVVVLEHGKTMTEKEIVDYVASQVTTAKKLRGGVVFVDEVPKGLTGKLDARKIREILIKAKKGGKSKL
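Biochemical qHTS of compounds, final roughly 60 µM downward over six points, against 10 nM purified firefly luciferase using Km concentrations of substrates (10 uM D-luciferin, 10 uM ATP) in Tris acetate pH 7.5 buffer; luminescence output.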
SMN2 splice up – qHTS Assay for Enhancers of SMN2 Splice Variant Expression | Potency, µM (titrated, usually from 46.1 µM), without a hit: at the highest dose activity change, positive = activation, most hits filed as activators | HEK293 SMN2-luciferase splicing reporter, luminescence, 30-36 h | 210,000 tested, 2.8% active | AID 1458, 2008; note: % of control where 0% means no effect; nearly all actives have a fitted effect of over 55% in size
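HEK293 cells carry an SMN2 […]–luciferase reporter in which exon 7 inclusion puts luciferase in frame. Cells were plated 10-12 h before compound addition, then incubated 30-36 h at 37C. ONE-Glo luminescence was read; sodium butyrate at 4.5 mM final served as control.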
* marks the source's active call; other numbers are inactive results; ? = inconclusive; . = no result given; [ ] = another dose, or the depositor's remark. Calls come from the whole dose curve; as a rule, active = well fitted curve in the direction sought with a large enough effect; inconclusive = small, poorly fitted or top-dose-only effect, or another doubt; inactive = no such curve, though single readings can be large; an effect the other way counts as inactive or inconclusive. Potency is the fitted concentration of half-maximal effect.

SMILES | NPC1 prom act | Rab9 promoter act | ELG1 genotoxic | FLuc counter | SMN2 splice up
CCOC(=O)c1cc(-c2ccc(C)o2)n[nH]1 | -4% | -1% | 4% | ? | -12%
Cc1ccc(C(=O)NC2CCCC2)s1 | 19% | 7% | ? | -6% | .
O=C(CSc1nc2c([nH]c3ccccc32)c(=O)n1-c1ccc(F)cc1)NCC1CCCO1 (configuration not stated) | . | . | . | 1% | .
O=c1oc(-c2ccccc2F)nc2scc(-c3ccccc3)c12 | 18% | ? | ? | 4.8µM* | .
Cc1ccc2nc(N3CCN(c4ccccc4F)CC3)c3nnnn3c2c1 | . | . | . | -7% | .
C/C(=N\OC(=O)c1cccc(Cl)c1)c1sc(C)nc1C | -3% | 6% | 4% | 6.7µM* | .
CC(=O)Oc1ccc2cc(-c3ccccc3)c(=O)oc2c1 | 4µM* | ? | ? | 2.4µM* | .
CCC(C)NC(=O)Cn1c(=O)n(Cc2ccc(C(=O)NCCCOC)cc2)c(=O)c2ccccc21 (configuration not stated) | . | . | . | -6% | 1%
COc1cccc2cc(C(=O)NCc3ccccc3)c(=N)oc12 | -4% | 3% | 14% | 11µM* | .
COc1ccc(-c2nc(CCl)cs2)cc1OC | -2% | 12% | 22% | ? | -5%
Cc1ccc(NC(=O)c2ccccc2C(=O)O)cc1C | . | . | . | . | -5%[9.22 µM]
CCOc1ccc(NC(=O)CNC(=O)c2nn(-c3ccc(OC)cc3)c(=O)c3ccccc23)cc1 | -2% | -3% | -12% | 0% | .
Cc1cccc(N2CCN(c3ncnc4c3nc3n4CCCCC3)CC2C)c1 (configuration not stated) | . | . | . | -14% | .
Clc1cccc(N2CCN(c3nc4ccccc4c4nc(-c5ccccc5)nn34)CC2)c1 | . | . | . | 0% | -6%
O=C(c1ccc(-c2ccccc2Cl)o1)N1CCN(S(=O)(=O)c2cccs2)CC1 | ? | ? | 0% | 11µM* | .
CCN(CC)c1ccc(CNc2ccc3c(c2)ncn3CC)cc1 | 1% | 2% | 3% | -5% | .
CCc1ccc(-c2cc(C(=O)Nc3ccc(S(=O)(=O)NC(C)=O)cc3)c3ccccc3n2)cc1 | ? | 28% | 9% | 0.54µM* | 4%
Cn1cccc1C(=O)N1CCC2(CC1)CCN(C(c1ccccc1)c1ccccc1)CC2 | . | . | . | . | -35%
Cc1ccnc(NC(=O)c2ccc3c(c2)C(=O)N(CC2CCCO2)C3=O)c1 (configuration not stated) | 1% | -3% | 7% | 21µM* | -1%
COc1ccc(-c2cn3nc(N4CCCC(C(=O)NCc5ccccc5Cl)C4)sc3n2)cc1 (configuration not stated) | . | . | . | 9.5µM* | .
COc1cccc(C(=O)COC(=O)CCCC(=O)NC2CCCCC2)c1 | -3% | 0% | -1% | 27µM* | .
CC(C)(C)OC(=O)N1CCC(c2c(C(=O)NC3CCCCC3)cnn2-c2cccc(F)c2)CC1 | . | . | . | 0% | .
O=C(N/N=C/c1ccc(Sc2ccccn2)o1)c1cc2ccccc2cc1O | -3% | 0% | 13% | 15µM* | ?
O=C1C2C3C=CC(C3)C2C(=O)N1CCCCCCN1C(=O)C2C3C=CC(C3)C2C1=O (configuration not stated) | -19% | 4µM* | ? | 4.3µM* | .
CN(C)S(=O)(=O)c1cc(NC(=O)COC(=O)/C=C/c2ccco2)ccc1Cl | -1% | -2% | 4% | ? | .
SMILES | NPC1 prom act | Rab9 promoter act | ELG1 genotoxic | FLuc counter | SMN2 splice up
CCn1cc(S(=O)(=O)c2cccc(C)c2)c(=O)c2cc(F)c(N3CCCCC3C)cc21 (configuration not stated) | . | . | . | 2% | .
N/C(=N\OC(=O)c1cccc(F)c1)c1cccc([N+](=O)[O-])c1 | 26% | 21% | ? | 1.5µM* | .
COc1ccc2nc(NC(=O)CCc3ccc(OC)c(OC)c3)sc2c1 | 2% | 10% | 10% | -9% | 12%
Cc1cccc(C(=O)Nc2c(C(=O)N(C)C)cnn2-c2ccccc2)c1 | -2% | -4% | 3% | 7% | .
Cc1ccnc(NC(=O)c2ccc3c(c2)OCO3)c1 | 0.5µM* | 0.45µM* | ? | 2.1µM* | .
O=C(Nc1ccccc1C(=O)O)c1ccc(NC(=O)c2ccc(Br)o2)cc1 | 0% | 0% | -7% | ? | 3%
Cc1cnc(NC(=O)Cc2ccccc2Cl)s1 | -2% | 3% | 8% | 4% | .
CN(C)c1cccc(C(=O)Nc2cccc(F)c2)c1 | 2.2µM* | 2.8µM* | ? | 19µM* | 14µM*
O=C(N/N=C/c1ccc(Cl)c([N+](=O)[O-])c1)c1ccc2nc[nH]c2c1 | -4% | -6% | -1% | ? | -6%
Clc1ccc(-n2cc(COCc3ccccc3)nn2)cc1 | 0.89µM* | 0.89µM* | ? | 1.9µM* | 13µM*
CCN(c1ccccc1)c1ncnc2c1cnn2-c1ccc(C)cc1C | . | . | . | -16% | .
Cc1ccc(-n2cc(CNCCc3cscn3)c(-c3ccc(F)cc3)n2)cc1 | -2% | 8% | 0% | 11µM* | .
CC(c1ccco1)N(C(=O)COc1ccc(Cl)cc1Cl)c1ccccn1 (configuration not stated) | 24% | ? | 2.3µM* | 4.3µM* | 14%
COc1ccc(/C=C2\SC(=S)N(CC(=O)OCC(=O)Nc3ccc(C)cc3Cl)C2=O)cc1 | 4% | 22% | 3% | 12µM* | .
FC(F)Oc1ccccc1/C=N/n1cnc2ccccc21 | 1% | 25% | 11% | 24µM* | ?
COc1cccc(CN(C)Cc2c(O)ccc3ccccc23)c1 | 3% | 0% | 0% | 11µM* | .
CCn1c(=O)cc(OCC(=O)NCc2ccccc2OC)c2ccccc21 | . | . | . | 7% | 2%
CC(=O)c1cccc(NC(=S)NC(=O)c2ccccc2C)c1 | -6% | -5% | 0% | ? | .
COc1ccc(NC(=O)c2oc3ccccc3c2NC(=O)C2CC2)cc1OC | -1% | 6% | -7% | 17µM* | .
CSc1ncccc1C(=O)Nc1cc(C)ccn1 | 5% | 5% | 5% | 2% | .
Cn1cc(Br)c(C(=O)NNC(=O)Cc2ccc(Cl)cc2)n1 | -2% | 10% | -2% | 0% | .
COc1ccc(/C=C2/SC(=S)N(CCC(=O)O)C2=O)cc1 | -8% | -12% | -4% | 5.4µM* | -13%
O=C(Nc1ccccc1F)c1ccc(COc2ccc(Cl)cc2Cl)o1 | -1% | 0% | -3% | ? | 13µM*
COc1ccccc1Cc1nc(-c2ccc(Br)o2)no1 | 16% | 12% | 9% | 19µM* | 8%
CC(=O)Nc1ccc(Oc2ccc(-c3noc(C)n3)cc2)cc1 | . | . | . | -9% | 5%
COc1ccc(-n2cc(CNCC3CCOCC3)c(-c3cccc(F)c3)n2)cc1 | -5% | -5% | -3% | ? | .
CC(=O)c1cccc(NC(=S)NC(=O)c2cccc(C)c2)c1 | ? | 3.2µM* | ? | 4.3µM* | 16µM*
